# Assay results published in paper PMC7862700, “An all-to-all approach to the identification of sequence-specific readers for epigenetic DNA modifications on cytosine”.
# Assays:
# Experiment in all cases: DAPPL (digital affinity profiling via proximity ligation, sequencing); 10 mM Tris-HCl pH 7.5, 50 mM NaCl, 1 mM DTT, 4% glycerol, room temperature, 30 min; GST-TFs on glutathione beads, 16-mer random dsDNA library, 0.1% formaldehyde crosslink after washing; high values mean tight binding
# FLI1 = biological target: T1, FLI1 (Homo sapiens, UniProt Q01543 1-452); conditions: protein: recombinant; tags: N-terminal GST; dsDNA, one strand shown
# T1 sequence: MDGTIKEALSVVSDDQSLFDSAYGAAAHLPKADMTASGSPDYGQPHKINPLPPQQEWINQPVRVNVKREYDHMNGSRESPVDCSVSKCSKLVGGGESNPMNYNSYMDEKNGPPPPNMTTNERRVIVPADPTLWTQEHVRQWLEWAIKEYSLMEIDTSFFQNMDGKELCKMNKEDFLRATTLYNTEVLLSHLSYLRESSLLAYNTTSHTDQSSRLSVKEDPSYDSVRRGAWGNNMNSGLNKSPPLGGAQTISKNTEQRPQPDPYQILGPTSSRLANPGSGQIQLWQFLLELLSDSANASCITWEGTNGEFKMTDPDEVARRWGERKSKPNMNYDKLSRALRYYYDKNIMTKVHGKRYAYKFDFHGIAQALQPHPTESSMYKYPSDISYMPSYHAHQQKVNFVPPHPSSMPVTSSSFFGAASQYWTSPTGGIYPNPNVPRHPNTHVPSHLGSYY
# Outline: (§1)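 GST fusions of human transcription factors were expressed in yeast and captured with glutathione beads. Once given DNA barcodes and pooled alongside a tag-only sample, they were incubated for 30 min at room temperature with 200 nmole of a random double-stranded 16-mer DNA library in Tris/NaCl/DTT/glycerol buffer, then washed, crosslinked (0.1% formaldehyde), proximity-ligated, PCR-amplified and sequenced on an Illumina NextSeq500. The binding signal of each hexamer is its read frequency for a factor divided by its frequency for the tag-only sample.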
# ELK1 = biological target: T2, ELK1 (Homo sapiens, UniProt P19419 1-428); conditions: protein: recombinant; tags: N-terminal GST; dsDNA, one strand shown
# T2 sequence: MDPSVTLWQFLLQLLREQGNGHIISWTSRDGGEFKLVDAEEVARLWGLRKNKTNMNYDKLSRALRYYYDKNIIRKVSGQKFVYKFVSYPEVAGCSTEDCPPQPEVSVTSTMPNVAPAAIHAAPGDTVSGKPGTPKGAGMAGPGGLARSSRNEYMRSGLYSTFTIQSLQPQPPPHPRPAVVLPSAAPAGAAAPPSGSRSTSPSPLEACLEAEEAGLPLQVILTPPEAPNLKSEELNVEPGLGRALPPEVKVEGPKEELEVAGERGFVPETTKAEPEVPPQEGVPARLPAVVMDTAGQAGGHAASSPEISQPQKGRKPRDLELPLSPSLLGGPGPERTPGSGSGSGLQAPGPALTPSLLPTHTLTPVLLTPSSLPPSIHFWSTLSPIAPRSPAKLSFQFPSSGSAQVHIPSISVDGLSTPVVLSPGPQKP
# Outline: as §1
# GABPA = biological target: T3, GABPA (Homo sapiens, UniProt Q06546 1-454); conditions: protein: recombinant; tags: N-terminal GST; dsDNA, one strand shown
# T3 sequence: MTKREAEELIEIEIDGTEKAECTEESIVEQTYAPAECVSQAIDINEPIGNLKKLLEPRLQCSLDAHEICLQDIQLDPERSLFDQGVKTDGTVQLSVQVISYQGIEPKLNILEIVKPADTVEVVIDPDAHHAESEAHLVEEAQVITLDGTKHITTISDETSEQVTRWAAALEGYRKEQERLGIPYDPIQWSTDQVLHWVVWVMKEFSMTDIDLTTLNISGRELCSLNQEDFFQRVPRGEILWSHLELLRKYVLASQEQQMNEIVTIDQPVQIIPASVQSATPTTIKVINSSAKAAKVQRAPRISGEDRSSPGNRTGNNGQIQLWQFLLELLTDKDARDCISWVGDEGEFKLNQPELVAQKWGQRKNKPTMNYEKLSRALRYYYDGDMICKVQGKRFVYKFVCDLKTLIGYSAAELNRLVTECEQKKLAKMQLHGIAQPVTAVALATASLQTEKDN
# Outline: as §1
# ERG = biological target: T4, ERG (Homo sapiens, UniProt P11308 1-479); conditions: protein: recombinant; tags: N-terminal GST; dsDNA, one strand shown
# T4 sequence: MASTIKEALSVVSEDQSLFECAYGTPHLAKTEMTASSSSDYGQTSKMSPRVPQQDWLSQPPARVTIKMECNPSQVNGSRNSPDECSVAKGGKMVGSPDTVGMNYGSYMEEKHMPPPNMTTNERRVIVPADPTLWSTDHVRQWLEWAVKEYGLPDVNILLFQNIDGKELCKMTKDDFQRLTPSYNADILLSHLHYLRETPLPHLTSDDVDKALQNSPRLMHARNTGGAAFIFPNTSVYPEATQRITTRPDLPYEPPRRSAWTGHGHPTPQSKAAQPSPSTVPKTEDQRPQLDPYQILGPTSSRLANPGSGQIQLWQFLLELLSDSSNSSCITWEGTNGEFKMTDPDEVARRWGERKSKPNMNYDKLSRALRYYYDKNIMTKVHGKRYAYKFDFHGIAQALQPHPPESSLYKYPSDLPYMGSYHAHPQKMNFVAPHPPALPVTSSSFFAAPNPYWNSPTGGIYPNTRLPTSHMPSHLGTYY
# Outline: as §1
# ELF1 = ELF1 (Homo sapiens, UniProt P32519 1-619); conditions: protein: recombinant; tags: N-terminal GST; dsDNA, one strand shown
# Outline: as §1
# EHF = biological target: T5, EHF (Homo sapiens, UniProt Q9NZC4 1-300); conditions: protein: recombinant; tags: N-terminal GST; dsDNA, one strand shown
# T5 sequence: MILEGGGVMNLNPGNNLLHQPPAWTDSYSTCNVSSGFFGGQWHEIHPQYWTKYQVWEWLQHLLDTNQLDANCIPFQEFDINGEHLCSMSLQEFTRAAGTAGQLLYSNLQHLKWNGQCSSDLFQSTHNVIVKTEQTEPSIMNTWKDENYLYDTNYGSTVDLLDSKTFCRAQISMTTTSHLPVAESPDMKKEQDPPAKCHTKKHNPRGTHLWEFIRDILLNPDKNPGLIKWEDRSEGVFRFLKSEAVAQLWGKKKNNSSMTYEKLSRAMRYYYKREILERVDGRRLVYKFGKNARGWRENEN
# Outline: as §1
# SPI1 = SPI1 (Homo sapiens, UniProt P17947 1-270); conditions: protein: recombinant; tags: N-terminal GST; dsDNA, one strand shown
# Outline: as §1
# SPIB = SPIB (Homo sapiens, UniProt Q01892 1-262); conditions: protein: recombinant; tags: N-terminal GST; dsDNA, one strand shown
# Outline: as §1
# ELK3 = biological target: T6, ELK3 (Homo sapiens, UniProt P41970 1-407); conditions: protein: recombinant; tags: N-terminal GST; dsDNA, one strand shown
# T6 sequence: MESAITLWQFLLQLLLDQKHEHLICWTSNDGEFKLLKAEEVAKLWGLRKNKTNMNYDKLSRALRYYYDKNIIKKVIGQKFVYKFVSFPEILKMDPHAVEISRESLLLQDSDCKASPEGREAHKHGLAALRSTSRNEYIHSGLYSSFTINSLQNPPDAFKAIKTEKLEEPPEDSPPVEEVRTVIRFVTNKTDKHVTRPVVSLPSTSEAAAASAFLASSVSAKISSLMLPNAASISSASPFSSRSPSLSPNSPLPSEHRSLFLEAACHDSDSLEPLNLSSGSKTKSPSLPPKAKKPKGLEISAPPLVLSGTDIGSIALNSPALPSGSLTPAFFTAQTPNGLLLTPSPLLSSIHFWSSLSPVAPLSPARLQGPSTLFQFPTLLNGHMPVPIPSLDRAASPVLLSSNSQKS
# Outline: as §1
# FEV = biological target: T7, FEV (Homo sapiens, UniProt Q99581 1-238); conditions: protein: recombinant; tags: N-terminal GST; dsDNA, one strand shown
# T7 sequence: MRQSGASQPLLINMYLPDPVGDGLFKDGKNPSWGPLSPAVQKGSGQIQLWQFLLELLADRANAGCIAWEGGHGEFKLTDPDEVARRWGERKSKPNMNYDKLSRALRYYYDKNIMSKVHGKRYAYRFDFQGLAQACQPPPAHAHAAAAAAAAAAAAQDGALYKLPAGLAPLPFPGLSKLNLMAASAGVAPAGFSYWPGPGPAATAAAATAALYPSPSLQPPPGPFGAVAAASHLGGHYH
# Outline: as §1
# ETV5 = ETV5 (Homo sapiens, UniProt P41161 1-510); conditions: protein: recombinant; tags: N-terminal GST; dsDNA, one strand shown
# Outline: as §1
# HSF1 = HSF1 (Homo sapiens, UniProt Q00613 1-529); conditions: protein: recombinant; tags: N-terminal GST; chain copies: 3; dsDNA, one strand shown
# Outline: as §1
# SPIC = biological target: T8, SPIC (Homo sapiens, UniProt Q8N5J4 1-248); conditions: protein: recombinant; tags: N-terminal GST; dsDNA, one strand shown
# T8 sequence: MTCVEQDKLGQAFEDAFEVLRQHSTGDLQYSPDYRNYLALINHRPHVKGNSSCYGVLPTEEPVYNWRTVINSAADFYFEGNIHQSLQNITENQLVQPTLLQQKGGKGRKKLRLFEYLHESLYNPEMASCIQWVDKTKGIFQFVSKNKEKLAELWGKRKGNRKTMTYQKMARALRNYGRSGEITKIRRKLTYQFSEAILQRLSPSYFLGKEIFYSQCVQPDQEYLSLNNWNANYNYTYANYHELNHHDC
# Outline: as §1
# ELF4 = ELF4 (Homo sapiens, UniProt Q99607 1-663); conditions: protein: recombinant; tags: N-terminal GST; dsDNA, one strand shown
# Outline: as §1
# ELK4 = biological target: T9, ELK4 (Homo sapiens, UniProt P28324-2 1-405); conditions: protein: recombinant; tags: N-terminal GST; dsDNA, one strand shown
# T9 sequence: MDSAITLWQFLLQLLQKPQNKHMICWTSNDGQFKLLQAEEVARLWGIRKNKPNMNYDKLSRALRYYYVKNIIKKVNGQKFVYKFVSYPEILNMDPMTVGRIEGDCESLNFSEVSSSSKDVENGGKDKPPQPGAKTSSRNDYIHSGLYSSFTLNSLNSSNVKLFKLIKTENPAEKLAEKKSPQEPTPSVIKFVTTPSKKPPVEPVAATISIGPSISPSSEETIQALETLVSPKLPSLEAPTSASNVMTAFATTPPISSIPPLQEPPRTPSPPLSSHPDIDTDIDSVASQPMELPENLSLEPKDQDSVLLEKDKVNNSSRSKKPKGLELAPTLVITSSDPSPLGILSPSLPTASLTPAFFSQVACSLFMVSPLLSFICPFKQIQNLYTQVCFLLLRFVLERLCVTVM
# Outline: as §1
# ETV2 = biological target: T10, ETV2 (Homo sapiens, UniProt O00321 1-342); conditions: protein: recombinant; tags: N-terminal GST; dsDNA, one strand shown
# T10 sequence: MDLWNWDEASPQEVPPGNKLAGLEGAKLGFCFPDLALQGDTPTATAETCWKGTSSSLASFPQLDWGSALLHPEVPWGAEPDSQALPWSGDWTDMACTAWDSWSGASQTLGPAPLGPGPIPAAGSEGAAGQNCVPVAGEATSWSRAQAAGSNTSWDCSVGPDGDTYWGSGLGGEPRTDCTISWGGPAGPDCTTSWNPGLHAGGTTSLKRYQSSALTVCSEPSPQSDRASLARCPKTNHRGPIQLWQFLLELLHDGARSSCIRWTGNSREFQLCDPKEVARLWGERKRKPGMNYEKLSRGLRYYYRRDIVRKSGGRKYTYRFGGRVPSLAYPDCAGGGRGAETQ
# Outline: as §1
# ELF3 = biological target: T11, ELF3 (Homo sapiens, UniProt P78545 1-371); conditions: protein: recombinant; tags: N-terminal GST; dsDNA, one strand shown
# T11 sequence: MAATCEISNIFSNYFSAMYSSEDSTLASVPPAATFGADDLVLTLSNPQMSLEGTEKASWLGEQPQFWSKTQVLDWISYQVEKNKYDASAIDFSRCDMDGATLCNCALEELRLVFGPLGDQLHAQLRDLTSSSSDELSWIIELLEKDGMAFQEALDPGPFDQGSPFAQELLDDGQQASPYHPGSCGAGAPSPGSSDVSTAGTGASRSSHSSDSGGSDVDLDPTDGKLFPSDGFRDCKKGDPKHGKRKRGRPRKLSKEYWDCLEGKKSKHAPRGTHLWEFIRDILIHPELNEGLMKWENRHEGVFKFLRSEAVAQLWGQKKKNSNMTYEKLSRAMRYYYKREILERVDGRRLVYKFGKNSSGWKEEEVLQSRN
# Outline: as §1
# CRX = CRX (Homo sapiens, UniProt O43186 1-299); conditions: protein: recombinant; tags: N-terminal GST; dsDNA, one strand shown
# Outline: as §1
# ETV1 = ETV1 (Homo sapiens, UniProt P50549 1-477); conditions: protein: recombinant; tags: N-terminal GST; dsDNA, one strand shown
# Outline: as §1
# ELF4, sequence (Q99607 whole entry): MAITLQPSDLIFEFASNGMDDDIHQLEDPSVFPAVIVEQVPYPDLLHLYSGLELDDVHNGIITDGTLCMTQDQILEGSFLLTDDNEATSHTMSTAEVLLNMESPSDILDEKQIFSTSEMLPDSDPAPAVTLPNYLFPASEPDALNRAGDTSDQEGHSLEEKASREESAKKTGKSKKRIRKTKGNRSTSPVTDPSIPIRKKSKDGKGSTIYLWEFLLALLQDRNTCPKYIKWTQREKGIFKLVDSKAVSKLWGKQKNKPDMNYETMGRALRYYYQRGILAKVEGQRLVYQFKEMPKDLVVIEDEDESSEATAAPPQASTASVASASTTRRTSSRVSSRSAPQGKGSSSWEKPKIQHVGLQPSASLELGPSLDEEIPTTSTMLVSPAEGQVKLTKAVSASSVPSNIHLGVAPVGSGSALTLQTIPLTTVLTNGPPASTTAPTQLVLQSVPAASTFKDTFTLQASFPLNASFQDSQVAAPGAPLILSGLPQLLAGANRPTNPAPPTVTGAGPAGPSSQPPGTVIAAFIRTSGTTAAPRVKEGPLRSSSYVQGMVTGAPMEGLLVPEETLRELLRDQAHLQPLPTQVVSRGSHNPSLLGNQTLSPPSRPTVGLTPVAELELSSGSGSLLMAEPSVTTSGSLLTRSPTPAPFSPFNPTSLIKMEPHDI
# HSF1, sequence (Q00613 whole entry): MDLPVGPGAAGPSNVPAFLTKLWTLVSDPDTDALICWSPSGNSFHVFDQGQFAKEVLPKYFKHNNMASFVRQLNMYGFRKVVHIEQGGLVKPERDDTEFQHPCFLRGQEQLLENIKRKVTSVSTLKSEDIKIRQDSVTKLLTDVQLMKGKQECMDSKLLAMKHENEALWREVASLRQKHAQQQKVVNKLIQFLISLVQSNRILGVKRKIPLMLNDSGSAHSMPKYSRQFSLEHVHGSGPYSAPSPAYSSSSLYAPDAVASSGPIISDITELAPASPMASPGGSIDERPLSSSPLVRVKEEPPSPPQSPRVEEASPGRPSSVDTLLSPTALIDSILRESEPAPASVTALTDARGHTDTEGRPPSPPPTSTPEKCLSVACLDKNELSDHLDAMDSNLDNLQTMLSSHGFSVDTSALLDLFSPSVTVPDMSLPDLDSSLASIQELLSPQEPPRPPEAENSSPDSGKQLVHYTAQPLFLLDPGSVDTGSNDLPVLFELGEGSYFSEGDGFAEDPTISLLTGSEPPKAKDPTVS
# ETV1, sequence (P50549 whole entry): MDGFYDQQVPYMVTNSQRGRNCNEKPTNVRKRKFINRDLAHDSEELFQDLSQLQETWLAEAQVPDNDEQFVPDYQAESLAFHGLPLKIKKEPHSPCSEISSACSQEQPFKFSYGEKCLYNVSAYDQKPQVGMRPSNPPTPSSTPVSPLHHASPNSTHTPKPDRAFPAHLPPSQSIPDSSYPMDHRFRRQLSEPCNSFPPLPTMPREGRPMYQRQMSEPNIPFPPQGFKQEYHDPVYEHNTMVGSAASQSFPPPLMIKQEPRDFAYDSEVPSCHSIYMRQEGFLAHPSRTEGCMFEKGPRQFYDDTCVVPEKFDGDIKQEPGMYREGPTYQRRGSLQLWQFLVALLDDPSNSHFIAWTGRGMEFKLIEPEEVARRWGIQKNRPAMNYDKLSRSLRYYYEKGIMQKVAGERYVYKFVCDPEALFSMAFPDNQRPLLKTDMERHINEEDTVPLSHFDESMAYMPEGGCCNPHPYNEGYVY
# CRX, sequence (O43186 whole entry): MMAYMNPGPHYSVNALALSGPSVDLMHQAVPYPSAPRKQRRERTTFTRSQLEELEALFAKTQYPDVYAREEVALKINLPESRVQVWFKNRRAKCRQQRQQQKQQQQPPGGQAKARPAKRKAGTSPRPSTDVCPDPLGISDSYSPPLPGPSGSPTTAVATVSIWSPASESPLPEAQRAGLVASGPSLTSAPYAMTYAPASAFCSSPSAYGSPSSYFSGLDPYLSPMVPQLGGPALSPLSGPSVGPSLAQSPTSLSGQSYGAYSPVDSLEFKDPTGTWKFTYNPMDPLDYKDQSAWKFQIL
# ETV5, sequence (P41161 whole entry): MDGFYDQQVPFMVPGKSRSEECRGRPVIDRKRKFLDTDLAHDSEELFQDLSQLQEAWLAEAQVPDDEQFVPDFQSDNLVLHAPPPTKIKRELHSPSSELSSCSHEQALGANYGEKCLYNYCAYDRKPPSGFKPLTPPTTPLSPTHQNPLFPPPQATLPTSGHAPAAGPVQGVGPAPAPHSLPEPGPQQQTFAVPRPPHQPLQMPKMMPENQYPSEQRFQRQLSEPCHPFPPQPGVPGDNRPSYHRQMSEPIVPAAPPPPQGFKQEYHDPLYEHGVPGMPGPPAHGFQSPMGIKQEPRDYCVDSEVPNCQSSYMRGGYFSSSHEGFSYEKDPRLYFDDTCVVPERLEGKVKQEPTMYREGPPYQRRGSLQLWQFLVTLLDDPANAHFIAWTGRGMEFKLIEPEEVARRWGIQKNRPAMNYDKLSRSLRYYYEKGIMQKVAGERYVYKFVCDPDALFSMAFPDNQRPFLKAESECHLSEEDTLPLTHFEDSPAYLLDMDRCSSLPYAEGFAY
# SPIB, sequence (Q01892 whole entry): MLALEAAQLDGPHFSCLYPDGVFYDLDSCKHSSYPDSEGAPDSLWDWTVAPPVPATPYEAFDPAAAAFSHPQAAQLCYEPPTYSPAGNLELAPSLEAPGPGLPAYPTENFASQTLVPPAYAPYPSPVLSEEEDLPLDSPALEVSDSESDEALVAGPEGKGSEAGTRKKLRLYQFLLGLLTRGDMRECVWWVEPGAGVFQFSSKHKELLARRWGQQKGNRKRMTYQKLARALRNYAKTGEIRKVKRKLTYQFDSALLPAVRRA
# ELF1, sequence (P32519 whole entry): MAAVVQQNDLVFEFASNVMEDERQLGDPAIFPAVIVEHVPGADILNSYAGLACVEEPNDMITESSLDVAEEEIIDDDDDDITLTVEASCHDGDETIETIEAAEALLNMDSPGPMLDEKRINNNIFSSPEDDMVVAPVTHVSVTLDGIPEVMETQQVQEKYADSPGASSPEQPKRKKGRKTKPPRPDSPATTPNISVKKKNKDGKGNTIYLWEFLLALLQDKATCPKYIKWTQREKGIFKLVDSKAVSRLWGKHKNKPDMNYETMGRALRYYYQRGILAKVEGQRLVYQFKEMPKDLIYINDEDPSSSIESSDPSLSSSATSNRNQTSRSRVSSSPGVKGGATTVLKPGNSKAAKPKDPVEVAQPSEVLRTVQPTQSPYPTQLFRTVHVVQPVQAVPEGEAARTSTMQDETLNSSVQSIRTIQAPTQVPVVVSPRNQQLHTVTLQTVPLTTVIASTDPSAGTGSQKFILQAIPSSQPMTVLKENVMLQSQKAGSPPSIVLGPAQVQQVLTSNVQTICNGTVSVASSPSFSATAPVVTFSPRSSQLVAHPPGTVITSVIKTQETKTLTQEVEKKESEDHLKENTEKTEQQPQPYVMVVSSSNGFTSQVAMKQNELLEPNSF
sequence,measurement,setting,value
CACTCT,binding signal,FLI1,"1.27 fold enrichment (6-mer frequency, TF over GST control)"
same,binding signal,ELK1,"1.25 fold enrichment (6-mer frequency, TF over GST control)"
same,binding signal,GABPA,"1.19 fold enrichment (6-mer frequency, TF over GST control)"
same,binding signal,ERG,"1.24 fold enrichment (6-mer frequency, TF over GST control)"
same,binding signal,ELF1,"1.36 fold enrichment (6-mer frequency, TF over GST control)"
same,binding signal,EHF,"1.38 fold enrichment (6-mer frequency, TF over GST control)"
same,binding signal,SPI1,"1.34 fold enrichment (6-mer frequency, TF over GST control)"
same,binding signal,SPIB,"1.23 fold enrichment (6-mer frequency, TF over GST control)"
same,binding signal,ELK3,"1.34 fold enrichment (6-mer frequency, TF over GST control)"
same,binding signal,FEV,"1.24 fold enrichment (6-mer frequency, TF over GST control)"
same,binding signal,ETV5,"1.29 fold enrichment (6-mer frequency, TF over GST control)"
same,binding signal,HSF1,"1.24 fold enrichment (6-mer frequency, TF over GST control)"
same,binding signal,SPIC,"1.22 fold enrichment (6-mer frequency, TF over GST control)"
same,binding signal,ELF4,"1.22 fold enrichment (6-mer frequency, TF over GST control)"
same,binding signal,ELK4,"1.58 fold enrichment (6-mer frequency, TF over GST control)"
same,binding signal,ETV2,"1.37 fold enrichment (6-mer frequency, TF over GST control)"
same,binding signal,ELF3,"1.4 fold enrichment (6-mer frequency, TF over GST control)"
same,binding signal,CRX,"1.08 fold enrichment (6-mer frequency, TF over GST control)"
same,binding signal,ETV1,"1.33 fold enrichment (6-mer frequency, TF over GST control)"
